High-throughput results (PubChem BioAssay)
A selection: hits, their analogues and other compounds. The true share with any hit is near 11%.
IL-1B inflam inh: qHTS for Inhibitors of Inflammasome Signaling: IL-1-beta AlphaLISA Primary Screen. actives 4.7% (n = 360,000). AID 743279, 2014. activity change, % at 57.5 µM. THP-1 LPS/ATP IL-1B secretion, AlphaLISA, 16 h; stronger effect = lower value; in the data active = activity change below about -50%; inconclusive = mostly about -30% to -49%; note: % is set by controls: 0 for no effect and ±100 for the full control effect
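THP-1 cells pretreated 1 hr with compounds (up to 57.5 uM final), then stimulated with LPS (250 ng/mL final) plus ATP (1.25 mM final); secreted IL-1B measured by AlphaLISA after 16 hr, decreased signal indicating inhibition.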
SW480 rerep: A quantitative high throughput screen for small molecules that induce DNA re-replication in SW480 colon adenocarcinoma cells. Potency, µM (top dose mostly 46.1 µM), for the others: at the top dose re-replication activation, usual class: activators. SW480 DNA re-replication, Hoechst DNA content imaging, 48 h. actives 1.8% (n = 340,000); note: potency is the fitted concentration of half-maximal effect; % of control where 0% means no effect; nearly all actives have a fitted effect of over 55% in size
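Hoechst fluorescence of nuclei (405 nm excitation, 500-530 nm emission) measured by plate-scanning imager after 48 hr compound exposure at 37 C; re-replication scored as increased number of nuclei with elevated intensity.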
RORg inh: qHTS for inhibitors of ROR gamma transcriptional activity; Nuclear receptor ROR-gamma (Mus musculus), P51450; Drosophila S2 Gal4-RORgamma UAS-luciferase reporter, 20 h; Potency, µM (top dose mostly 53.6 µM), without a hit: at the top dose activity change, negative = inhibition, most hits filed as inhibitors; actives 5.4% (n = 310,000); AID 2551, 2010; note: potency is the fitted concentration of half-maximal effect; % is set by controls: 0 for no effect and ±100 for the full control effect; nearly all actives have a fitted effect of over 60% in size
Target sequence (P51450 whole entry, looked up, the tested form may be a part): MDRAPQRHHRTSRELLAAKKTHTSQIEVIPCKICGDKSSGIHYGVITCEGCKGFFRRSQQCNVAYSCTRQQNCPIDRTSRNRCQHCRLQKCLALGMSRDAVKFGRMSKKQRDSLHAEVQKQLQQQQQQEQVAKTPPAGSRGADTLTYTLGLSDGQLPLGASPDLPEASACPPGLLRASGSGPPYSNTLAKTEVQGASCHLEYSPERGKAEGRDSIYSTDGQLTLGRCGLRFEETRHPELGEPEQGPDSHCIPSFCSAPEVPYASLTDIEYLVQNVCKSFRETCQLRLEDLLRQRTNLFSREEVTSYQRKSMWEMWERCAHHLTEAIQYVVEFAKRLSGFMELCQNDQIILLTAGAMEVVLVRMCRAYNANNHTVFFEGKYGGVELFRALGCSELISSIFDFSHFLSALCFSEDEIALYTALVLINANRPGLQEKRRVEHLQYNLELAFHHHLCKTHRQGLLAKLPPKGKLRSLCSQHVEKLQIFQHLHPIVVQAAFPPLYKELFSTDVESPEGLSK
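A Gal4/UAS one-hybrid system in insect cells: metallothionein-promoter Gal4–ROR gamma fusion plus Photinus luciferase reporter. Copper sulfate 700 uM final, 20 hr ambient incubation, luminescent detection after 10 min with reagent.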
MCF10A rereplic: A quantitative high throughput screen for small molecules that induce DNA re-replication in MCF 10a normal breast cells. actives 2.9% (n = 350,000). MCF 10A DNA re-replication, Hoechst nuclear intensity, 48 h. Potency, µM (doses to about 46.1 µM), for inactives: at the highest dose activity, positive = re-replication, most hits filed as activators; note: potency is the fitted concentration of half-maximal effect; % of control where 0% means no effect; nearly all actives have a fitted effect of over 50% in size
Gal4-VP16 FLuc: VP16 counterscreen qHTS for inhibitors of ROR gamma transcriptional activity. Potency, µM (titrated, usually from 53.6 µM), inactives show top-dose activity, negative = inhibition, hits mostly inhibitors. actives 3.5% (n = 310,000). Drosophila S2 Gal4-VP16 UAS-luciferase, luminescence, 20 h;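 note: Gal4-VP16 expression switched on by copper sulfate through the metallothionein promoter; potency is the fitted concentration of half-maximal effect; % is set by controls: 0 for no effect and ±100 for the full control effect; nearly all actives have a fitted effect of over 50% in size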
* marks the source's active call; other numbers are inactive results; ? = inconclusive; . = not tested or not shown; [ ] = dose if it differs, or a comment. Unless noted, calls come from the whole dose curve; as a rule, active = well fitted curve in the direction sought with a large enough effect; inconclusive = small, poorly fitted or top-dose-only effect, or another doubt; inactive = no such curve, though single readings can be large; an effect the other way counts as inactive or inconclusive.

SMILES | IL-1B inflam inh | SW480 rerep | RORg inh | MCF10A rereplic | Gal4-VP16 FLuc
COc1ccc(Cl)cc1NC(=O)CN(C)C(=O)c1cn(-c2ccccc2)nc1-c1cccnc1 | -91* | ? | . | ? | .
Cc1ccc(S(=O)(=O)N(C)C)cc1NC(=S)NC1CCCC(C)C1C (configuration not stated) | -4 | 4% | 4µM* | ? | 5µM*
CCOc1ccccc1NC(=O)CCCN1C(=S)NC(C)(C)CC1C (configuration not stated) | 0 | 1% | 14µM* | -1% | ?
COc1cc(/C=N/OCC(=O)Nc2cc(C)cc(C)c2)ccc1OCc1ccc(Cl)cc1 | -5 | . | -1% | 20% | 0%
Cc1nn(C)c(Cl)c1CN1CCCC(C(=O)Nc2ccc(-c3cscn3)cc2)C1 (configuration not stated) | -69* | 1% | -1% | ? | 10%
O=C(Nc1ccc(-c2cccc(F)c2)cc1)C1CCCN(Cc2ccccn2)C1 (configuration not stated) | ? | ? | 13µM* | ? | 11µM*
Cc1cccc(NC(=O)NNC(=O)c2ccccn2)c1 | -12 | -14% | . | -1% | .
CC(C)[C@H](NC(=O)OC(C)(C)C)c1nnc(S(=O)(=O)Cc2c(F)cccc2Cl)o1 | ? | 20% | 4.5µM* | 9.2µM* | 5µM*
C/C(=N\Nc1ccccc1Cl)c1ccc(-n2ccnc2)cc1 | ? | -8% | 8.9µM* | ? | 28%
COc1ccc(C2CCc3cc(OC)c(OC)cc3C2NC=O)cc1OC (configuration not stated) | 9 | . | . | . | .
CN(C)CCCn1c(=S)[nH]c2ccccc2c1=O | -20 | -18% | -29% | 24% | -7%
COc1cc(C(O)c2nc(-c3cccc4cccnc34)cs2)ccc1F (configuration not stated) | 0 | . | . | . | .
Cc1ccc(-n2c(C)cc(C(=O)CN3CCOCC3)c2C)cc1C | -4 | -49%[9.22 µM] | ? | 12% | -6%
CCS(=O)(=O)N1Cc2ccccc2CC1C(=O)Nc1ncc(C)s1 (configuration not stated) | 13 | -78% | -45% | -4% | -12%
Cc1nn(CC(=O)NCc2ccc(-n3cccn3)cc2)c(C)c1[N+](=O)[O-] | -8 | 0.52µM* | -3% | 0% | -2%
Cc1ccccc1C[C@H](C(=O)O)N1C(=O)c2ccc(C(=O)O)cc2C1=O | . | . | -16% | . | -4%
CCCCc1c(-c2cccc(Cl)c2)ncn1CCc1ccccc1OC | -58* | . | . | . | .
O=C(Nc1ccc(N2CCCC2)c(Cl)c1)c1ccc([N+](=O)[O-])cc1 | -30 | 2% | 18% | 9% | -5%
Cc1nc(SC(C)C(=O)c2c(N)n(C)c(=O)n(C)c2=O)c2c(C)c(C)sc2n1 (configuration not stated) | -27 | -2% | . | 6% | .
O=C(CNC(=O)c1ccccc1O)N/N=C/c1cc(Br)ccc1OC(=O)/C=C/c1ccco1 | 77 | ? | 5.6µM* | 16% | -7%
O=C(Nc1ccccc1)C1CCCCC1 | 10 | -7% | 17% | 0% | -1%
O=[N+]([O-])c1ccc(NC(=S)NCc2ccncc2)cc1 | 12 | -10% | ? | 6% | 0%[10 µM]
CCOC(=O)CCCCC(=O)c1[nH]c(=O)[nH]c1CSc1nnc2c3cc(Br)ccc3n(C)c2n1 | . | . | 5µM* | . | ?
O=c1cnc2cnc(Oc3cccc(Cl)c3)nc2n1C1CC1 | . | . | 4% | . | -9%
O=C(Nc1nc2c(F)cc(F)cc2s1)c1ccc([N+](=O)[O-])o1 | 0 | 9.2µM* | -32% | 12µM* | ?
SMILES | IL-1B inflam inh | SW480 rerep | RORg inh | MCF10A rereplic | Gal4-VP16 FLuc
O=C(O)c1[nH]c2ccc([N+](=O)[O-])cc2c1-c1ccccc1 | 17 | -4% | 8% | 1% | 1%
Cc1ccc(NC(=O)COc2ccccc2[N+](=O)[O-])nc1 | 20 | 1% | 6.3µM* | 10% | ?
COc1ccc(C(C)(C)C)cc1NC(=O)COC(=O)C1=NNC(=O)CC1 | 21 | 0% | . | -1% | .
Cc1ccc(C(=O)NCCCc2ccccc2)c(C)c1 | -15 | -18% | ? | -6% | ?
CCNC(=S)NNC(=O)c1csc(C(C)C)c1 | -5 | -2% | 41% | -3% | -5%
O=C(CNC(=S)NC(=O)c1ccccc1)c1ccccc1 | -22 | 2% | 11µM* | 6% | ?
C=C1CCN(c2ccc(C(=O)NCCC)cc2[N+](=O)[O-])CC1 | -55* | 0% | . | -9% | .
CCOc1cc(NC(=S)NCC2CCCO2)c(OCC)cc1NC(=O)c1ccc(F)cc1 (configuration not stated) | 16 | -2% | ? | 1% | ?
COc1ccccc1-c1sc2ccccc2c1-c1ccccc1OC | 0 | -7%[9.22 µM] | . | 14% | .
Cn1c(NCc2ccccc2Cl)nc2ccccc21 | ? | -6% | . | -3% | .
CCOc1cc(/C=C2/C(=O)ON=C2C)ccc1OCc1ccc(F)cc1 | -24 | 18µM* | -10% | ? | 3%
Cc1cc2c(cc(C(=O)OCC(=O)NC3CCCCC3)n2C)o1 | -19 | ? | . | 26µM* | .
CCc1ccccc1NC(=S)N1CCN(c2ccccc2F)CC1 | 6 | -3% | 7.1µM* | 1% | ?
CC(C)C(=O)NC(c1ccc(Cl)cc1Cl)c1ccc2cccnc2c1O (configuration not stated) | 74 | ? | 4.5µM* | 20% | 3.2µM*
O=c1[nH]c(=O)c2nc(-c3ccc(Cl)cc3)cnc2[nH]1 | -5 | ? | 28% | -29% | 0%
Cc1ccc(C(=O)N2CCc3ccccc32)o1 | -4 | 3% | ? | 0% | -18%
Cc1cccc(Oc2cc(NC(=O)Cn3cnc([N+](=O)[O-])n3)cc([N+](=O)[O-])c2)c1 | ? | -2% | ? | 8% | ?
CCCCn1c(N)c(N(CC(C)C)C(=O)c2cc(S(=O)(=O)N3CCOCC3)ccc2Cl)c(=O)[nH]c1=O | 4 | -5% | . | 2% | .
COc1ccccc1NC(=O)c1ccc(NC(=O)C2COc3ccccc3O2)cc1 (configuration not stated) | -55* | -8% | 13% | ? | 14%
Cc1cc(NC(=O)/C(C#N)=C/c2ccc(-c3ccc(SC(F)F)cc3)o2)n(-c2ccccc2)n1 | -6 | ? | 30% | 5.8µM* | 7%
CN(Cc1ccccc1)C(=O)c1[nH]cnc1C(=O)N[C@@H](Cc1ccccc1)C(=O)OCc1ccccc1 | 9 | ? | 10µM* | ? | 10µM*
